# Measured values reported in PubChem BioAssay (EPA / NIEHS).
# Several values for one entry are separate records, joined by “and”; a condition that tells them apart may be missing. Identical values can stand only once. Some compounds were tested as several samples or in several runs, with calls that do not always agree. Activity calls are given as the source filed them. How the source made its calls: active means hit-call score of the fitted dose curve at least 0.9, where 1 is the maximum; inactive means score below 0.9.
# What was measured:
# [1] = read-out: Low-density lipoprotein receptor (LDLR), LDLR (gene 3949); assay: BSK_CASM3C_LDLR: BioMAP Diversity Plus: CASM3C Assay for Low-density lipoprotein receptor (LDLR) Biomarker Activity (AID 2283045); conditions: primary human coronary artery smooth muscle cells; actives raise or lower the signal;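 further: LDLR protein level on the cell surface quantified by ELISA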
# [2] = read-out: Monocyte Chemoattractant Protein-1 (MCP1), CCL2 (gene 6347); assay: BSK_CASM3C_MCP1: BioMAP Diversity Plus: CASM3C Assay for Monocyte Chemoattractant Protein-1 (MCP1) Biomarker Activity (AID 2283046); conditions: primary human coronary artery smooth muscle cells; actives raise or lower the signal
# [3] = BSK_CASM3C_Proliferation: Cell Proliferation Assessment in the BioMAP Diversity Plus: CASM3C Assay (AID 2283047); conditions: primary human coronary artery smooth muscle cells;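 further: sulforhodamine B total protein stain as relative cell number at 560 nm; sub-confluent cells exposed 48 h before staining; fitted both ways against DMSO so gain or loss of cell number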
# [4] = read-out: Monokine induced gamma interferon (MIG), CXCL9 (gene 4283); assay: BSK_CASM3C_MIG: BioMAP Diversity Plus: CASM3C Assay for Monokine induced gamma interferon (MIG) Biomarker Activity (AID 2283048); conditions: primary human coronary artery smooth muscle cells; actives raise or lower the signal;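 further: MIG protein level measured by ELISA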
# [5] = read-out: serum amyloid A (SAA), SAA1 (gene 6288); assay: BSK_CASM3C_SAA: BioMAP Diversity Plus: CASM3C Assay for serum amyloid A (SAA) Biomarker Activity (AID 2283049); conditions: primary human coronary artery smooth muscle cells; actives raise or lower the signal
# [6] = BSK_CASM3C_SRB: Viability Assessment in the BioMAP Diversity Plus: CASM3C Assay (AID 2283050); conditions: primary human coronary artery smooth muscle cells;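 further: cells exposed to compound for 24 h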
# [7] = read-out: Thrombomodulin, THBD (gene 7056); assay: BSK_CASM3C_Thrombomodulin: BioMAP Diversity Plus: CASM3C Assay for Thrombomodulin Biomarker Activity (AID 2283051); conditions: primary human coronary artery smooth muscle cells; actives raise or lower the signal;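 further: thrombomodulin protein level measured by ELISA 24 h after dosing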
# [8] = read-out: Tissue Factor, F3 (gene 2152); assay: BSK_CASM3C_TissueFactor: BioMAP Diversity Plus: CASM3C Assay for Tissue Factor Biomarker Activity (AID 2283052); conditions: primary human coronary artery smooth muscle cells; actives raise or lower the signal;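 further: cell surface tissue factor protein level read by ELISA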
# [9] = read-out: Interferon-gamma inducible Protein 10 (IP10), CXCL10 (gene 3627); assay: BSK_hDFCGF_IP10: BioMAP Diversity Plus: hDFCGF Assay for Interferon-gamma inducible Protein 10 (IP10) Biomarker Activity (AID 2283053); conditions: primary human foreskin fibroblasts; actives raise or lower the signal
# Outline: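 Cells: human dermal foreskin fibroblasts. Exposure: 24 h post-dosing. Detection: IP-10 ELISA, with values expressed against DMSO controls and fitted in both directions.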
# [10] = read-out: Urokinase-type plasminogen activator receptor (uPAR), PLAUR (gene 5329); assay: BSK_CASM3C_uPAR: BioMAP Diversity Plus: CASM3C Assay for Urokinase-type plasminogen activator receptor (uPAR) Biomarker Activity (AID 2283054); conditions: primary human coronary artery smooth muscle cells; actives raise or lower the signal;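 further: cell-surface uPAR protein level quantified by ELISA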
# [11] = read-out: Vascular cell adhesion molecule 1 (VCAM1), VCAM1 (gene 7412); assay: BSK_CASM3C_VCAM1: BioMAP Diversity Plus: CASM3C Assay for Vascular cell adhesion molecule 1 (VCAM1) Biomarker Activity (AID 2283055); conditions: primary human coronary artery smooth muscle cells; actives raise or lower the signal;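 further: VCAM-1 protein level quantified by ELISA on the cells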
# [12] = read-out: Collagen III, COL3A1 (gene 1281); assay: BSK_hDFCGF_CollagenIII: BioMAP Diversity Plus: hDFCGF Assay for Collagen III Biomarker Activity (AID 2283056); conditions: primary human foreskin fibroblasts; actives raise or lower the signal
# Outline: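 Human foreskin fibroblast primary cultures sampled 24 h after dosing; Collagen III quantified by ELISA. Signal fitted bidirectionally against DMSO baseline.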
# [13] = read-out: Epidermal growth factor receptor (EGFR), EGFR (gene 1956); assay: BSK_hDFCGF_EGFR: BioMAP Diversity Plus: hDFCGF Assay for Epidermal growth factor receptor (EGFR) Biomarker Activity (AID 2283057); conditions: primary human foreskin fibroblasts; actives raise or lower the signal
# Outline: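 Dosing human primary skin fibroblasts, then measuring surface EGFR by ELISA at 24 h, gives the endpoint; gains and losses relative to DMSO were fitted in both directions.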
# [14] = read-out: Interleukin-8 (IL8), CXCL8 (gene 3576); assay: BSK_hDFCGF_IL8: BioMAP Diversity Plus: hDFCGF Assay for Interleukin-8 (IL8) Biomarker Activity (AID 2283058); conditions: primary human foreskin fibroblasts; actives raise or lower the signal
# Outline: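 Primary human foreskin fibroblasts (hDFCGF system) dosed with chemical; IL-8 measured by ELISA 24 hours later. Bidirectional curve fitting relative to DMSO baseline; cytotoxicity tracked in parallel cultures by SRB total protein staining.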
# [15] = BSK_hDFCGF_Proliferation: Cell Proliferation Assessment in the BioMAP Diversity Plus: hDFCGF Assay (AID 2283059); conditions: primary human foreskin fibroblasts;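 further: curves fitted for both rise and fall of signal versus DMSO baseline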
# Outline: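 Steps: dose primary human dermal fibroblasts (foreskin); […] fix in 10% TCA; stain with 0.1% SRB; read 560 nm; fit gain or loss of signal against DMSO.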
# [16] = read-out: Macrophage colony-stimulating factor (MCSF), CSF1 (gene 1435); assay: BSK_hDFCGF_MCSF: BioMAP Diversity Plus: hDFCGF Assay for Macrophage colony-stimulating factor (MCSF) Biomarker Activity (AID 2283060); conditions: primary human foreskin fibroblasts; actives raise or lower the signal
# Outline: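 Human foreskin fibroblast primary cultures; M-CSF measured by ELISA 24 hours after chemical dosing. Bidirectional fitting relative to DMSO, with overt cytotoxicity tracked by parallel SRB total-protein staining (0.1% SRB, 10% TCA fixation, 560 nm).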
# [17] = read-out: TIMP metallopeptidase inhibitor 1 (TIMP1), TIMP1 (gene 7076); assay: BSK_hDFCGF_TIMP1: BioMAP Diversity Plus: hDFCGF Assay for TIMP metallopeptidase inhibitor 1 (TIMP1) Biomarker Activity (AID 2283062); conditions: primary human foreskin fibroblasts; actives raise or lower the signal
# Outline: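 Human foreskin fibroblast primary cultures dosed for 24 h; secreted/surface TIMP-1 quantified by ELISA. Bidirectional curve fitting against DMSO baseline; cytotoxicity tracked in parallel cultures by SRB total-protein staining.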
# [18] = read-out: Matrix Metallopeptidase 1 (MMP1), MMP1 (gene 4312); assay: BSK_hDFCGF_MMP1: BioMAP Diversity Plus: hDFCGF Assay for Matrix Metallopeptidase 1 (MMP1) Biomarker Activity (AID 2283064); conditions: primary human foreskin fibroblasts; actives raise or lower the signal
# Outline: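 MMP1 levels quantified by ELISA 24 h after dosing human dermal fibroblast cultures, with parallel SRB total-protein staining for overt cytotoxicity. Data fitted in both directions against DMSO baseline.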
# [19] = read-out: Vascular cell adhesion molecule 1 (VCAM1), VCAM1 (gene 7412); assay: BSK_hDFCGF_VCAM1: BioMAP Diversity Plus: hDFCGF Assay for Vascular cell adhesion molecule 1 (VCAM1) Biomarker Activity (AID 2283065); conditions: primary human foreskin fibroblasts; actives raise or lower the signal;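 on AC50: VCAM-1 protein level quantified by ELISA after 24 h chemical exposure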
# Outline: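 Human foreskin fibroblast primary cells dosed with chemical, VCAM-1 measured by ELISA at 24 h. Bidirectional curve fitting relative to DMSO as negative control/baseline.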
# [20] = read-out: Plasminogen activator inhibitor-1 (PAI1), SERPINE1 (gene 5054); assay: BSK_hDFCGF_PAI1: BioMAP Diversity Plus: hDFCGF Assay for Plasminogen activator inhibitor-1 (PAI1) Biomarker Activity (AID 2283066); conditions: primary human foreskin fibroblasts; actives raise or lower the signal
# Outline: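 Fibroblasts from human foreskin were treated with test chemical. After 24 h, PAI-1 was measured by ELISA. Activity was fitted in both directions relative to DMSO.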
smiles,measurement,setting,value
CCCCNc1ccc(NCCCC)c2c1C(=O)c1ccccc1C2=O,outcome,[1],inactive
same,outcome,[2],inactive
same,outcome,[3],inactive
same,outcome,[4],inactive
same,outcome,[5],inactive
same,outcome,[6],inactive
same,outcome,[7],inactive
same,outcome,[8],inactive
same,outcome,[9],inactive
same,outcome,[10],inactive
same,outcome,[11],inactive
same,AC50,[12],3.46 µM (active)
same,outcome,[13],inactive
same,outcome,[14],inactive
same,outcome,[15],inactive
same,outcome,[16],inactive
same,outcome,[17],inactive
same,outcome,[18],inactive
same,outcome,[19],inactive
same,outcome,[20],inactive
CCOC(=O)c1ccccc1C(=C1C=C(Br)C(=O)C(Br)=C1)c1cc(Br)c(O)c(Br)c1,outcome,[1],inactive
same,AC50,[2],17.4 µM (active) and 20 µM (active)
same,AC50,[3],20.3 µM (active) and 22.1 µM (active)
same,AC50,[4],19.4 µM (active) and 22.2 µM (active)
same,outcome,[5],inactive
same,outcome,[6],inactive
same,AC50,[7],15.8 µM (active) and 20.4 µM (active)
same,outcome,[8],inactive
same,AC50,[9],3.65 µM (active) and 3.77 µM (active)
same,outcome,[10],inactive
same,AC50,[11],19.4 µM (active) and 23.1 µM (active)
same,AC50,[12],3.29 µM (active) and 3.26 µM (active)
same,outcome,[13],inactive
same,AC50,[14],8.71 µM (active) and 8.48 µM (active)
same,AC50,[15],3.46 µM (active) and 3.43 µM (active)
same,AC50,[16],5.09 µM (active) and 3.85 µM (active)
same,AC50,[17],3.75 µM (active) and 3.67 µM (active)
same,AC50,[18],4.03 µM (active) and 4.34 µM (active)
same,AC50,[19],4.49 µM (active) and 3.7 µM (active)
same,AC50,[20],3.56 µM (active) and 3.54 µM (active)
COc1ccc2nc(N)sc2c1,outcome,[1],inactive
same,outcome,[2],inactive
same,outcome,[3],inactive
same,outcome,[4],inactive
same,outcome,[5],inactive
same,outcome,[6],inactive
same,outcome,[7],inactive
same,outcome,[8],inactive
same,outcome,[9],inactive
same,outcome,[10],inactive
same,outcome,[11],inactive
same,outcome,[12],inactive
same,outcome,[13],inactive
same,outcome,[14],inactive
same,outcome,[15],inactive
same,outcome,[16],inactive
same,outcome,[17],inactive
same,outcome,[18],inactive
same,outcome,[19],inactive
same,outcome,[20],inactive
O=C(Nc1ccccc1SSc1ccccc1NC(=O)c1ccccc1)c1ccccc1,outcome,[1],inactive
same,outcome,[2],inactive
same,AC50,[3],5.1 µM (active)
same,outcome,[4],inactive
same,AC50,[5],5.22 µM (active)
same,outcome,[6],inactive
same,AC50,[7],5.27 µM (active)
same,outcome,[8],inactive
same,outcome,[9],inactive
same,AC50,[10],5.17 µM (active)
same,AC50,[11],5.16 µM (active)
same,outcome,[12],inactive
same,outcome,[13],inactive
same,outcome,[14],inactive
same,outcome,[15],inactive
same,outcome,[16],inactive
same,outcome,[17],inactive
same,outcome,[18],inactive
same,outcome,[19],inactive
same,outcome,[20],inactive
Nc1ccc(N)c(Cl)c1,outcome,[1],inactive
same,outcome,[2],inactive
same,AC50,[3],28.7 µM (active)
same,AC50,[4],6.03 µM (active)
same,outcome,[4],inactive
same,outcome,[5],inactive
same,AC50,[6],16.1 µM (active)
same,outcome,[6],inactive
same,AC50,[7],2.9 µM (active) and 3.08 µM (active)
same,AC50,[8],1.13 µM (active)
same,outcome,[8],inactive
same,AC50,[9],16 µM (active) and 20.2 µM (active)
same,outcome,[10],inactive
same,AC50,[11],27.2 µM (active) and 11.1 µM (active)
same,AC50,[12],28.4 µM (active)
same,outcome,[12],inactive
same,AC50,[13],21.4 µM (active)
same,outcome,[13],inactive
same,outcome,[14],inactive
same,AC50,[15],9.65 µM (active)
same,AC50,[16],14.9 µM (active) and 16.5 µM (active)
same,AC50,[17],34.2 µM (active)
same,outcome,[17],inactive
same,AC50,[18],34.5 µM (active) and 33 µM (active)
same,AC50,[19],13 µM (active) and 17.1 µM (active)
same,AC50,[20],26.4 µM (active) and 31.4 µM (active)
c1ccc2c(c1)ccc1ncccc12,outcome,[1],inactive
same,outcome,[2],inactive
same,outcome,[3],inactive
same,outcome,[4],inactive
same,outcome,[5],inactive
same,outcome,[6],inactive
same,outcome,[7],inactive
same,outcome,[8],inactive
same,outcome,[9],inactive
same,outcome,[10],inactive
same,outcome,[11],inactive
same,outcome,[12],inactive
same,outcome,[13],inactive
same,outcome,[14],inactive
same,AC50,[15],20 µM (active)
same,outcome,[16],inactive
same,outcome,[17],inactive
same,outcome,[18],inactive
same,outcome,[19],inactive
same,outcome,[20],inactive
S=C(NC1CCCCC1)NC1CCCCC1,outcome,[1],inactive
same,outcome,[2],inactive
same,outcome,[3],inactive
same,outcome,[4],inactive
same,outcome,[5],inactive
same,outcome,[6],inactive
same,AC50,[7],20 µM (active)
same,outcome,[8],inactive
same,outcome,[9],inactive
same,outcome,[10],inactive
same,outcome,[11],inactive
same,outcome,[12],inactive
same,outcome,[13],inactive
same,outcome,[14],inactive
same,outcome,[15],inactive
same,outcome,[16],inactive
same,outcome,[17],inactive
same,outcome,[18],inactive
same,outcome,[19],inactive
same,outcome,[20],inactive
CC(C)C(=O)C(C)C,outcome,[1],inactive
same,outcome,[2],inactive
same,outcome,[3],inactive
same,outcome,[4],inactive
same,outcome,[5],inactive
same,outcome,[6],inactive
same,outcome,[7],inactive
same,outcome,[8],inactive
same,outcome,[9],inactive
same,outcome,[10],inactive
same,outcome,[11],inactive
same,outcome,[12],inactive
same,outcome,[13],inactive
same,outcome,[14],inactive
same,outcome,[15],inactive
same,outcome,[16],inactive
same,outcome,[17],inactive
same,outcome,[18],inactive
same,outcome,[19],inactive
same,outcome,[20],inactive
CCO[Si](CCCN=C=O)(OCC)OCC,outcome,[1],inactive
same,outcome,[2],inactive
same,outcome,[3],inactive
same,outcome,[4],inactive
same,outcome,[5],inactive
same,outcome,[6],inactive
same,outcome,[7],inactive
same,outcome,[8],inactive
same,outcome,[9],inactive
same,outcome,[10],inactive
same,outcome,[11],inactive
same,outcome,[12],inactive
same,outcome,[13],inactive
same,outcome,[14],inactive
same,outcome,[15],inactive
same,outcome,[16],inactive
same,outcome,[17],inactive
same,outcome,[18],inactive
same,outcome,[19],inactive
same,outcome,[20],inactive
